Outcome and AC50 data for 15 molecules are collected here from PubChem BioAssay (EPA / NIEHS).

“And” between values parts separate entries of the source, which are not always exact repeats. Identical values can stand only once. Some compounds were tested as several samples or in several runs, with calls that do not always agree. The source made the active and inactive calls. The calls were made as follows: active = hit-call score of the fitted dose curve at least 0.9, where 1 is the maximum; inactive = score below 0.9.

Read-out in the first experiment: Plasminogen activator inhibitor-1 (PAI1), SERPINE1 (gene 5054)
Briefly: BSK_CASM3C_PAI1: BioMAP Diversity Plus: CASM3C Assay for Plasminogen activator inhibitor-1 (PAI1) Biomarker Activity (AID 2284284).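 Also: PAI-1 protein level measured by ELISA 24 h after dosing.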 To be noted: primary human coronary artery smooth muscle cells.
Take `NC(=O)C(F)(F)C(F)(F)F`: the outcome was inactive.
As to `OCC(F)(F)OC(F)(F)C(F)(F)OC(F)(F)CO`, the result was inactive.
For the molecule `O=C(O)C(F)(F)OC(F)(F)C(F)(F)OC(F)(F)C(=O)O`, the outcome was inactive.
On the same count and under the same terms, the value for `FC(F)(F)C(F)(C(F)(F)F)C(F)(F)C(F)(F)CC1CO1` (stereo unspecified) was “inactive”; that for `O=C(O)C(F)(F)OC(F)(F)C(F)(F)OC(F)(F)F` was “inactive”; that for `C=CC(=O)OCC(F)(F)C(F)F` was “inactive”.
Take `O=S(=O)(F)C(F)(F)C(F)(F)C(F)(F)C(F)(F)C(F)(F)C(F)(F)C(F)(F)C(F)(F)F`: the outcome was inactive.
On the same count and under the same terms, the value for `COP(=O)(CCC(=O)NCO)OC` was “inactive”; that for `O=C(O)C(F)(OC(F)(F)C(F)(F)C(F)(F)F)C(F)(F)F` (stereo unspecified) was “inactive”.
The same measure, in the same setting: the value for `O=C(O)C(F)(F)C(F)(F)C(=O)O` was “inactive”.
Same read-out and setting: the value for `O=C(O)C=CC(F)(C(F)(F)F)C(F)(F)F` was “inactive”.
As for `COC(=O)C(F)(F)C(F)(F)OC(F)(C(F)(F)F)C(F)(F)OC(F)=C(F)F` (stereo unspecified), the outcome was inactive.
On the same count and under the same terms, the value for `OCC(F)(F)OC(F)(F)C(F)(F)OC(F)(F)C(F)(F)OC(F)(F)F` was “inactive”; that for `OCC(F)(F)OC(F)(F)C(F)(F)OC(F)(F)C(F)(F)OC(F)(F)CO` was “inactive”.
On the same count and under the same terms, next, `CC(O)C(F)(F)C(F)(F)F` (stereo unspecified): “inactive”.

Read-out in the next experiment: Monocyte Chemoattractant Protein-1 (MCP1), CCL2 (gene 6347)
Briefly: BSK_hDFCGF_MCP1: BioMAP Diversity Plus: hDFCGF Assay for Monocyte Chemoattractant Protein-1 (MCP1) Biomarker Activity (AID 2284285). The conditions noted are these: primary human foreskin fibroblasts. In short, it runs like this:
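MCP-1 ELISA readout was taken 24 hours after dosing primary human dermal fibroblasts in the hDFCGF system, with DMSO as baseline. Parallel sulforhodamine B staining of total protein tracked overt cytotoxicity.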
Turning to `NC(=O)C(F)(F)C(F)(F)F`, the result was inactive.
On the same count and under the same terms, the value for `OCC(F)(F)OC(F)(F)C(F)(F)OC(F)(F)CO` was “inactive”.
Consider `O=C(O)C(F)(F)OC(F)(F)C(F)(F)OC(F)(F)C(=O)O`, for which the outcome was inactive.
Still for that read-out and setting: next, `FC(F)(F)C(F)(C(F)(F)F)C(F)(F)C(F)(F)CC1CO1` (stereo unspecified): “inactive”.
Still for that read-out and setting: the value for `O=C(O)C(F)(F)OC(F)(F)C(F)(F)OC(F)(F)F` was “inactive”.
As usually defined, the AC50 is the concentration at which the activity in the assay is half-maximal. Turning to `C=CC(=O)OCC(F)(F)C(F)F`, the half-maximal activity concentration (AC50) was 40.7 µM (active) and 41.8 µM (active).
For the molecule `O=S(=O)(F)C(F)(F)C(F)(F)C(F)(F)C(F)(F)C(F)(F)C(F)(F)C(F)(F)C(F)(F)F`, the result was inactive.
As for `COP(=O)(CCC(=O)NCO)OC`, the outcome was inactive.
In the case of `O=C(O)C(F)(OC(F)(F)C(F)(F)C(F)(F)F)C(F)(F)F` (stereo unspecified), the outcome was inactive.
As to `O=C(O)C(F)(F)C(F)(F)C(=O)O`, the outcome was inactive.
With `O=C(O)C=CC(F)(C(F)(F)F)C(F)(F)F`, the outcome was inactive.
Same read-out and setting: next, `COC(=O)C(F)(F)C(F)(F)OC(F)(C(F)(F)F)C(F)(F)OC(F)=C(F)F` (stereo unspecified): “inactive”.
As to `OCC(F)(F)OC(F)(F)C(F)(F)OC(F)(F)C(F)(F)OC(F)(F)F`, the result was inactive.
On to `OCC(F)(F)OC(F)(F)C(F)(F)OC(F)(F)C(F)(F)OC(F)(F)CO`, for which the AC50 was 30 µM (active) and 23.7 µM (active).
With `CC(O)C(F)(F)C(F)(F)F` (stereo unspecified), the result was inactive.

Read-out in the next experiment: Vascular cell adhesion molecule 1 (VCAM1), VCAM1 (gene 7412)
The experiment can be described thus: BSK_IMphg_VCAM1: BioMAP Diversity Plus: IMphg Assay for Vascular cell adhesion molecule 1 (VCAM1) Biomarker Activity (AID 2284286). To be noted: primary human endothelial cells with macrophages. The method in brief:
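ELISA read-out of VCAM-1 on venular endothelial cell/macrophage co-cultures at 24 h post-treatment, with DMSO as baseline and positive-direction fitting. Parallel sulforhodamine B total-protein staining (560 nm) served as the overt cytotoxicity measure.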
As to `NC(=O)C(F)(F)C(F)(F)F`, the result was inactive.
The same measure, in the same setting: next, `OCC(F)(F)OC(F)(F)C(F)(F)OC(F)(F)CO`: “inactive”; `O=C(O)C(F)(F)OC(F)(F)C(F)(F)OC(F)(F)C(=O)O`: “inactive”.
Still for that read-out and setting: next, `FC(F)(F)C(F)(C(F)(F)F)C(F)(F)C(F)(F)CC1CO1` (stereo unspecified): “inactive”.
Same read-out and setting: the value for `O=C(O)C(F)(F)OC(F)(F)C(F)(F)OC(F)(F)F` was “inactive”.
Turning to `C=CC(=O)OCC(F)(F)C(F)F`, the AC50 is 30 µM (active) and the outcome was inactive.
On to `O=S(=O)(F)C(F)(F)C(F)(F)C(F)(F)C(F)(F)C(F)(F)C(F)(F)C(F)(F)C(F)(F)F`, for which the outcome was inactive.
On the same count and under the same terms, the value for `O=C(O)C(F)(OC(F)(F)C(F)(F)C(F)(F)F)C(F)(F)F` (stereo unspecified) was “inactive”.
On the same count and under the same terms, next, `O=C(O)C(F)(F)C(F)(F)C(=O)O`: “inactive”; `O=C(O)C=CC(F)(C(F)(F)F)C(F)(F)F`: “inactive”.
The same measure, in the same setting: the value for `COC(=O)C(F)(F)C(F)(F)OC(F)(C(F)(F)F)C(F)(F)OC(F)=C(F)F` (stereo unspecified) was “inactive”.
Turning to `OCC(F)(F)OC(F)(F)C(F)(F)OC(F)(F)C(F)(F)OC(F)(F)F`, the AC50 was 47.7 µM (active) and the result was inactive.
As to `OCC(F)(F)OC(F)(F)C(F)(F)OC(F)(F)C(F)(F)OC(F)(F)CO`, the result was inactive.
Same read-out and setting: next, `CC(O)C(F)(F)C(F)(F)F` (stereo unspecified): “inactive”.
